The source made the active and inactive calls. Rule for the calls: active = hit-call score of the fitted dose curve at least 0.9, where 1 is the maximum; inactive = score below 0.9.
target: Retinoic acid receptor alpha (Homo sapiens) (UniProt P10276); experiment: ATG_DR5_RAR_CIS: Attagene CIS-FACTORIAL HepG2 Assay for human Retinoic Acid Receptor Alpha (RARE), DR5 submotif (AID 2282934); conditions: HepG2 Attagene cis-factorial RARE DR5 reporter, mRNA; actives raise or lower the signal
In short: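 Endpoint fitted in both directions relative to DMSO as negative control. It reflects DR5 cis-element reporter mRNA induction in transiently transfected HepG2 cells, measured 24 h after dosing through RT-PCR and fluorescent capillary electrophoresis.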

Sequence of Retinoic acid receptor alpha (Homo sapiens) (P10276 whole entry, looked up): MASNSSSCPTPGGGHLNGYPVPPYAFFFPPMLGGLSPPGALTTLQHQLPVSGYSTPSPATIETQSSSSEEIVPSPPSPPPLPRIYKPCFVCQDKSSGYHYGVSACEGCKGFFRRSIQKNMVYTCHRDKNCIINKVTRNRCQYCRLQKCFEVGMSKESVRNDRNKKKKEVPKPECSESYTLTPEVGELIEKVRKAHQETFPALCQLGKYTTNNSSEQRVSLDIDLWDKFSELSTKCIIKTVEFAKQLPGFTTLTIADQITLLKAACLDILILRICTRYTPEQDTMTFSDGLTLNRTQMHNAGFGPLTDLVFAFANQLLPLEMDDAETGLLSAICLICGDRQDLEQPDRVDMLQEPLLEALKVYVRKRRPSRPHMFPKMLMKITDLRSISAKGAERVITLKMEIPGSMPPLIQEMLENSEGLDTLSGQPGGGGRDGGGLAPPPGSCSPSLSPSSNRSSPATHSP

outcome, inactive:
O=C(O)c1cn(-c2ccc(F)cc2)c2cc(N3CCNCC3)c(F)cc2c1=O
Cc1cccc(C)c1[N+](=O)[O-]
CCCCCCCCCCCCOCCO
O=c1cc(-c2ccccc2)oc2cc(O)cc(O)c12

target: Transcription factor E2F1 (Homo sapiens) (UniProt Q01094); experiment: ATG_E2F_CIS: Attagene CIS-FACTORIAL HepG2 Assay for human E2F Transcription Factor 1 (AID 2282935); conditions: HepG2 Attagene cis-reporter, E2F reporter RNA transcripts; actives raise or lower the signal
Sequence (Q01094 whole entry, looked up): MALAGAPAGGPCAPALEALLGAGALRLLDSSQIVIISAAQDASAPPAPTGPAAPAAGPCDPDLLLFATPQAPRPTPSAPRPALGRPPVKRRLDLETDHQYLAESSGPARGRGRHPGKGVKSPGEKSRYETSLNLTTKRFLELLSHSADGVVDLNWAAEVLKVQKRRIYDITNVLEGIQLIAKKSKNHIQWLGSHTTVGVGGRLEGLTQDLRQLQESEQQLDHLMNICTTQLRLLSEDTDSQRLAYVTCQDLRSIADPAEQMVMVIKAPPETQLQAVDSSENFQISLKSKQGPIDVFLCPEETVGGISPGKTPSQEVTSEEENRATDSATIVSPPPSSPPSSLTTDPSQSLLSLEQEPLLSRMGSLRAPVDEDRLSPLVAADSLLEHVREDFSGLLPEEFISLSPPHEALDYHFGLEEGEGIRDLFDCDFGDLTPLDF
In short: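 First, HepG2 cells were transfected with reporter transcription units. Next, they were dosed for 24 h. Then RNA was isolated, converted to cDNA, PCR-amplified, FAM-labeled, HpaI-digested and analyzed by capillary electrophoresis.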

outcome, inactive:
CO[Si](C)(OC)c1ccccc1
COc1ccc(OC)c(OC)c1
CN(C)CCOCCN(C)C
CCC/C=C/C=O
CC(=O)O[C@]1(C(C)=O)CC[C@H]2[C@@H]3C[C@H](C)C4=CC(=O)CC[C@]4(C)[C@H]3CC[C@@]21C
CCc1ccc(C=O)cc1
O=C(O)c1cn(-c2ccc(F)cc2)c2cc(N3CCNCC3)c(F)cc2c1=O
c1ccc2c(c1)c1cccc3ccc4cccc2c4c31
Cc1ccc(C=O)cc1
Cc1cccc(C)c1[N+](=O)[O-]
COc1nc(C)nc(N)n1
CCCCCCCCCCCCOCCO
Clc1sc(Cl)c(Cl)c1Cl
NC(N)=NC(=O)c1nc(Cl)c(N)nc1N
O=c1[nH]c(=O)n([C@H]2CCCO2)cc1F
CCC(O)CO (stereo unspecified)
CO[Si](CCCn1c(=O)n(CCC[Si](OC)(OC)OC)c(=O)n(CCC[Si](OC)(OC)OC)c1=O)(OC)OC
Nc1cc(N)cc(C(=O)O)c1
CCCC(=O)OCCC(C)CCC=C(C)C (stereo unspecified)
O=C(O)c1cccc(C(F)(F)F)c1
CC[Si](OC(C)=O)(OC(C)=O)OC(C)=O
O=S(=O)(O)NC1CCCCC1
